Assay results reported in article PMC5540273 (PLoS ONE, 2017).

test system: NLK; settings: concentration: 1 μM, replicates: in singlicate; n = 1
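Also: KINOMEscan kinase panel screen.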

SMILES	%Inh [%]
FC(F)(F)c1ccc(/C=C/c2cncnc2Nc2ccc3[nH]c(Cc4ccccc4)nc3c2)cc1 [GW709199]	9
COc1ccc(Nc2nccc(NCCNC(=O)c3cc4ccccc4s3)n2)cc1 [GSK1379896]	49
Cl.Cl.NCC(NCc1ccc(-c2ccnc3[nH]ccc23)s1)c1ccccc1 (centres unmarked) [GSK1321565]	8
O=C(Nc1cccc(-c2nn3ncccc3c2-c2ccnc(Nc3ccccc3)n2)c1)c1c(F)cccc1F [GSK198271]	95.1
Cn1cc(-c2ccc3c(c2)CCN3C(=O)Cc2cccc(F)c2)c2c(N)ncnc21 [GSK2603358]	0
Nc1ncc(-c2cccnc2)c2scc(-c3ccc4c(c3)CCN4C(=O)Cc3ccccc3)c12 [GSK683281]	47
COC(=O)Nc1nc2cc(Oc3ccc(NC(=O)Nc4cc(C(F)(F)F)ccc4F)cn3)ccc2[nH]1.Cl.Cl [GW681170]	30
CCn1c(-c2nonc2N)nc2c(C#CC(C)(C)O)nc(OC[C@H](N)c3ccccc3)cc21 [GSK943949]	7
COc1ccc(Nc2nccc(N3CCC(NC(=O)Nc4cccc(OC)c4)C3)n2)cc1 (centres unmarked) [GSK1379742]	0
O=C(Nc1cccc(Oc2ccc3nc(NC(=O)C4CC4)cn3n2)c1)c1ccccc1C(F)(F)F	37
Fc1ccc(-c2ncn(C3CCNCC3)c2-c2ccnc(Oc3ccc(-c4ccccc4)cc3)n2)cc1 [SB-245391]	52
CC(=O)Nc1nc2cnc(Nc3cc(NC(=O)c4cccc(C5(C#N)CC5)c4Cl)ccc3C)nc2s1	33
Clc1ccc(-c2nn3ncccc3c2-c2ccnc(Nc3ccc4c(c3)OCCO4)n2)cc1 [GW829116]	61
O=C(Nc1ccccc1F)NC1CCN(c2ccnc(Nc3ccc(F)cc3)n2)CC1 [GSK1379800]	12
c1ccc(-c2cnc3nccnn23)cc1 [AH20685]	0
COc1cc2c(cc1OCCN1CCNCC1)ncc1c3ccc(C#N)cc3[nH]c21	0

SMILES	%Inh [%]
COc1cccc(C2=C(Nc3ccc(Cl)c(C(=O)O)c3)C(=O)NC2=O)c1 [SB-390769]	22
O=C(O)C(F)(F)F.O=C(O)C(F)(F)F.O=c1[nH]ccc2nc(N[C@@H]3CCCNC3)nc(Nc3ccc(S(=O)(=O)N4CCOCC4)cc3)c12 [GSK2177277]	0
COc1cccc(NC(=O)NC2CCN(c3ccnc(Nc4cc(OC)c(OC)c(OC)c4)n3)C2)c1 (centres unmarked) [GSK1379763]	63
O=c1[nH]cc(-c2ccc(N3CCOCC3)cc2)c2sc(-c3cn[nH]c3)cc12 [GSK2276055]	0
Nc1ncc(-c2ccc3nccc(-c4ccncc4)c3c2)cc1S(=O)(=O)N1CCOCC1 [GSK1627798]	0
Cl.c1ccc(-c2ccc3c(Nc4ccc5[nH]ncc5c4)ccnc3c2)nc1 [GW440137]	28
Cc1ccc(C)c(NC(=O)NC2CCN(c3ccnc(Nc4ccc(F)cc4)n3)C2)c1 (centres unmarked) [GSK1379720]	4
Cl.Cl.NCC(NC(=O)c1cc(-c2ccccc2)c(-c2ccnc3[nH]ccc23)s1)c1ccccc1 (centres unmarked) [GSK1321561]	55
Cc1occc1-c1ncc(OC[C@@H](N)Cc2c[nH]c3ccccc23)cc1-c1ccc2[nH]nc(C)c2c1.O=C(O)C(F)(F)F [GSK682037]	39
CN(c1ccc(NC(=O)Nc2cc(C(F)(F)F)ccc2F)cc1)c1ccnc(Nc2ccc(S(N)(=O)=O)cc2)n1 [GW809893]	78
CC(C)c1nc(-c2cccc(NS(=O)(=O)c3c(F)cccc3F)c2F)c(-c2ccnc(Nc3ccc(N4CCOCC4)nc3)n2)s1 [GSK2008607]	97.5
Cc1cccc(Nc2nc(N[C@H]3CCNC3)ncc2C(N)=O)c1.Cl [GSK2197149]	0
COc1cccc(C(=O)Nc2cccc(Oc3ccc4nc(NC(=O)C5CC5)cn4n3)c2)c1	0
Cl.c1ccc(-c2ccc3c(Nc4ccc5[nH]ccc5c4)ccnc3c2)nc1 [GW440138]	36
CC(=O)N1CCN(c2ccc(Nc3nccc(-c4sc(C(C)C)nc4-c4cccc(NS(=O)(=O)c5cccc(Cl)c5)c4)n3)cn2)CC1 [GSK1660437]	91.8
CCn1c(-c2nonc2N)nc2c(C#CC(C)(C)O)ncc(OCCCCN)c21.O=C(O)C(F)(F)F.O=C(O)C(F)(F)F [GSK507274]	0
